High-throughput results: PubChem BioAssay, National Center for Advancing Translational Sciences (NCATS)
Hsp90 Hop PPI: changes Hsp90-Hop TPR2A binding signal, up or down | AlphaScreen TPR2A-His6 binding biotin-Hsp90 C-terminal peptide | AID 595 | hit rate 0.44% among 71,000 | Potency, µM (top dose mostly 57 µM), for inactives: at the highest dose activity change, negative = inhibition; active = well fitted curve in either direction with a large enough effect; inconclusive = small, poorly fitted or top-dose-only effect, or another doubt
Bst PK mod: modulators of Bacillus stearothermophilus pyruvate kinase. purified pyruvate kinase, luminescence ATP production; ribose 5-phosphate activator present at AC10. Potency, µM. hit rate 1.2% among 51,000. AID 361; in the data active = potency below about 11 µM; inconclusive = mostly about 12 µM to 25 µM;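 the screen sought inhibitors and activators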;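 note: scaled between full activation by ribose 5 phosphate and full inhibition by luteolin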
15-hLO inh: blocks human 15-lipoxygenase activity | AID 887 | hit rate 1.4% among 74,000 | Potency, µM (titrated, usually from 57.1 µM), for inactives: top-dose activity change, negative = inhibition, most hits filed as inhibitors | P16050 | purified 15hLO-1, xylenol orange hydroperoxide absorbance; note: nearly all actives have a fitted effect of over 55% in size
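Hydroperoxide formed from arachidonic acid (50 uM) by purified human 15hLO-1 (40 nM) oxidizes ferrous iron, and the ferric-xylenol orange complex is read at 573 versus 405 nm. Compounds were preincubated 15 min; reaction ran 6 min at room temperature.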
Tau filament bind: binders of human tau filaments. P10636. recombinant tau filaments, thioflavin S fluorescence, 15 h; filaments grown with octadecylsulfate alongside compound. Potency, µM (series often up to 57.1 µM), inactives show at the highest dose activity change, negative = inhibition. hit rate 2% among 71,000;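 note: actives lower thioflavin S fluorescence by blocking filaments or displacing dye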
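Quantitative HTS: thioflavine S signal from ODS-induced tau filaments, excited at 450 nm, emission 510 nm. Conditions: 1 uM tau, 30 uM ODS, 15 h at 37 C, pH 7.4.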
Luciferase inh: inhibitors of firefly luciferase; P08659; purified firefly luciferase, luminescence, 8 min; Potency, µM (highest dose often 57.1 µM), without a hit: at the highest dose activity change, negative = inhibition, most hits filed as inhibitors; hit rate 2.2% among 72,000; note: nearly all actives have a fitted effect of over 40% in size
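Firefly luciferase (PKLight detection mix) with 10 uM ATP in pH 7.2 imidazole buffer (KCl, MgCl2, Tween 20, BSA). Compounds tested across a concentration series (qHTS). Luminescence read after 8 min at ambient temperature.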
ERK AVP inh: vasopressin-driven ERK pathway inhibition; HEK293-V1b, vasopressin-stimulated pERK AlphaScreen; AID 995; Potency, µM (titrated, usually from 57.5 µM), without a hit: at the highest dose activity, negative = inhibition, most hits filed as inhibitors; hit rate 0.99% among 72,000; note: nearly all actives have a fitted effect of over 55% in size
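Overnight-seeded V1b-HEK293 cells in 1% FBS got compound, then vasopressin (25 nM final, 5 min, 37C), then lysis buffer. AlphaScreen detection of phospho-ERK; activity normalized to basal and full-stimulation controls.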
Active calls of the source: *; i = inactive; ? = inconclusive; nt = no result given; ! = not confirmed by another sample; [ ] = dose if it differs, or a comment. Only some compounds are listed: those with a hit (about 6.1% of all), similar ones and a draw of the others. Unless noted, calls come from the whole dose curve; as a rule, active = well fitted curve in the direction sought with a large enough effect; inconclusive = small, poorly fitted or top-dose-only effect, or another doubt; inactive = no such curve, though single readings can be large; an effect the other way counts as inactive or inconclusive. Unless noted, % is set by controls: 0 for no effect and ±100 for the full control effect; potency is the fitted concentration of half-maximal effect.

SMILES | Hsp90 Hop PPI | Bst PK mod | 15-hLO inh | Tau filament bind | Luciferase inh | ERK AVP inh
CC1(C)OC(C(O)(c2cc(C(F)(F)F)cc(C(F)(F)F)c2)c2cc(C(F)(F)F)cc(C(F)(F)F)c2)C(C(O)(c2cc(C(F)(F)F)cc(C(F)(F)F)c2)c2cc(C(F)(F)F)cc(C(F)(F)F)c2)O1 (stereo not given) | nt | nt | 2%[11.4 µM] | nt | nt | 0%[11.5 µM]
O=C(O)C1=CC(=C(c2ccc(O)c(C(=O)O)c2)c2ccc(O)c(C(=O)O)c2)C=CC1=O | ? | nt | 2.5µM* | -5% | 0% | 5%
c1ccc2c3c([nH]c2c1)[C@@H]1[C@H]2CC[C@H]([C@H]4CCCN[C@H]42)N1CC3 | -3%[26 µM] | nt | -26%[25.6 µM] | -28%[25.6 µM] | 0%[25.5 µM] | 6%[25.7 µM]
CN(C)c1ccc(-c2cncnc2-n2ccnc2)cc1 | 4% | nt | ? | -16% | 1%[2.29 µM] | 16µM*
O=C(c1cc(C(F)(F)F)cc(C(F)(F)F)c1)N1CCC2(CCCN(c3ncccn3)C2)CC1 | 4% | nt | -14% | -10% | 0%[11.4 µM] | -14%
CC(C)CN1CCC2(CC1)CCN(C(=O)c1csnn1)CC2 | 3% | nt | 5% | -7% | 0%[11.4 µM] | 8%
Cc1cccc(-n2c(SCc3cc(=O)n4ccsc4n3)nc3ccccc32)c1 | -15% | >57 | 13µM* | 6% | -6% | -12%
CC1C(=O)OC2C(O)C34C5CC(C(C)(C)C)C36C(OC(=O)C6O)OC4(C(=O)O5)C12O (stereo not given) | -4% | nt | -2%[25.6 µM] | ? | 4% | -11%
Clc1ccc(-c2nnc(-c3ccc(Br)o3)o2)c(Cl)c1 | -1% | nt | -1% | 342% | -27% | 23%
COc1ccc(NC(=O)Nc2ccc(OCC(=O)N3CCOCC3)cc2)cc1OC | -6%[11 µM] | nt | -3%[11.4 µM] | 7%[11.4 µM] | 13µM* | -23%
C[C@@H](C(=O)Nc1ccc2ccccc2c1)[C@@H]1C[C@@]1(C)[C@@H](NC(=O)Oc1ccc(F)cc1)c1ccccc1 | -2% | nt | nt | 61% | nt | 2%
COC(=O)C1=C(C)N=c2s/c(=C/c3cccs3)c(=O)n2C1c1cccs1 (stereo not given) | -4% | >57 | 5% | 1µM* | 0% | 0%
O=C(CN1C(=O)c2cccc3cccc1c23)NCC1CCCO1 (stereo not given) | -2% | ? | 5% | 8% | 1% | -7%
Cc1nc2c(c(=O)n1Cc1ccccc1Cl)c1nc3ccccc3nc1n2Cc1ccco1 | -5% | >57 | ? | 16µM* | -27% | 25µM*
CC(=O)OC[C@@H]1O[C@@H](O/N=C2/C[C@@H](O)[C@@H](O)[C@@H]3[C@H]4C(=O)N(c5ccc(F)cc5F)C(=O)[C@@H]4CC[C@@H]23)[C@H](OC(C)=O)[C@H](OC(C)=O)[C@@H]1OC(C)=O | nt | nt | 8%[11.4 µM] | nt | 2%[11.4 µM] | 9%[11.5 µM]
CS(=O)(=O)Nc1cccc(-c2nc(-n3ccnc3)c3ccccc3n2)c1 | -1% | nt | 0% | 4% | 0%[2.29 µM] | -17%
COc1ccc2[nH]cc(CCNc3cc(-c4ccccc4Cl)ncn3)c2c1 | -28% | nt | ? | -10% | -12%[2.29 µM] | ?
COC(=O)CCn1nnc(-c2cccs2)n1 | -2% | >57 | 4% | -1% | 3% | -15%
O=C(O)c1cc(O)c2c(c1)C(=O)c1cccc(O)c1C2=O | 0% | >26 | 13µM*! | 421% | -3%[25.5 µM] | -27%
c1ccc(CCN2CCN(c3ncnc4c3cnn4-c3ccccc3)CC2)cc1 | 18% | >57 | -21% | 62% | 0% | 16µM*
Cc1cccc2cc(CN(CCCO)C(=O)Nc3cccc(Cl)c3)c(=O)[nH]c12 | -8% | nt | 20µM* | 8% | -16% | -27%
O=C(CN1c2cccc3cccc(c23)S1(=O)=O)NCc1ccc2c(c1)OCO2 | ? | nt | -12%[11.4 µM] | 7%[11.4 µM] | -5% | -7%
CCOC(=O)C1=C(N)n2c(s/c(=C/c3ccco3)c2=O)=C(C(=O)OC)C1c1ccco1 (stereo not given) | -18% | >57 | -28% | 3.2µM* | -1% | ?
N[C@H](C(=O)O)c1ccc(C(=O)O)cc1 | -2% | nt | ? | ? | -1% | -17%
Oc1cccc(O)c1O | -9% | nt | 13µM* | -4% | nt | 3%
COc1ccc(-n2c(N)c(C(=O)NCC3CCCO3)c3nc4ccccc4nc32)c(OC)c1 (stereo not given) | ? | >57 | ? | 25µM* | 0% | ?
BrC(c1cccc2ccccc12)c1cccc2ccccc12 | -3%[11 µM] | nt | 3%[11.4 µM] | 2%[11.4 µM] | 3%[11.4 µM] | 18%[11.5 µM]
COc1ccc(C(=O)N2CCC3(CC2)CN(c2ccccc2)C3)cc1 | -16% | nt | 14% | -9% | -8%[11.4 µM] | ?
